According to PubChem BioAssay (NCATS):
Several values for one entry are separate records, joined by “and”; a condition that tells them apart may be missing. Equal values may be shown once. Results filed as inconclusive are left out. A call without a number means that no potency is given here. More than one record can exist for a structure, and the calls need not agree. Activity calls are given as the source filed them. Unless noted, calls come from the whole dose curve; as a rule, active = well fitted curve in the direction sought with a large enough effect; inconclusive = small, poorly fitted or top-dose-only effect, or another doubt; inactive = no such curve, though single readings can be large; an effect the other way counts as inactive or inconclusive.

Legend:
[1] = Primary qHTS for inhibitors of nuclear receptor binding SET domain protein 2 (NSD2) in an isogenic RCH-ACV NSD2 p.E1099K mutant (9B) (AID 1645876); note: nearly all actives have a fitted effect of over 70% in size; note: potency is the fitted concentration of half-maximal effect
[2] = Primary qHTS for inhibitors of nuclear receptor binding SET domain protein 2 (NSD2) in an RCH-ACV wild type WT cells (2C) (AID 1645877); note: nearly all actives have a fitted effect of over 70% in size; note: potency is the fitted concentration of half-maximal effect
[3] = target: Catechol O-methyltransferase (Homo sapiens) (UniProt P21964); test: Confirmatory Screen for Target Class Profiling of Small Molecule Inhibitors of Methyltransferases (AID 1745852; calls by dose curve); settings: MTase-Glo luminescence, SAH detection, recombinant enzyme; measured here: COMT max response; stronger effect = lower value
Sequence of Catechol O-methyltransferase (Homo sapiens) (P21964 whole entry, looked up): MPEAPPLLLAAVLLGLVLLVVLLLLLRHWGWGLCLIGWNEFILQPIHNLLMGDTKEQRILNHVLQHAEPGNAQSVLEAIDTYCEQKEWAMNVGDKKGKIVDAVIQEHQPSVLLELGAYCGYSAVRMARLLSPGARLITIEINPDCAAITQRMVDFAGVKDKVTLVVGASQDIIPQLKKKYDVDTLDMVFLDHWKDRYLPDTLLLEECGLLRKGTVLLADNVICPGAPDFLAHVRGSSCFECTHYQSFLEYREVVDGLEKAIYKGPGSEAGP

[4] = target: Guanidinoacetate N-methyltransferase (Homo sapiens) (UniProt Q14353); test: as above; settings: MTase-Glo luminescence, SAH detection, recombinant enzyme; activity change, negative = inhibition: at 57.3 µM (top of the series)
[5] = target: Rap guanine nucleotide exchange factor 3 (Homo sapiens) (UniProt O95398); test: Confirmatory qHTS for antagonist of cAMP-regulated guanine nucleotide exchange factor 3 (EPAC1) (AID 1645880); note: nearly all actives have a fitted effect of over 55% in size
Sequence of Rap guanine nucleotide exchange factor 3 (Homo sapiens) (O95398 whole entry, looked up): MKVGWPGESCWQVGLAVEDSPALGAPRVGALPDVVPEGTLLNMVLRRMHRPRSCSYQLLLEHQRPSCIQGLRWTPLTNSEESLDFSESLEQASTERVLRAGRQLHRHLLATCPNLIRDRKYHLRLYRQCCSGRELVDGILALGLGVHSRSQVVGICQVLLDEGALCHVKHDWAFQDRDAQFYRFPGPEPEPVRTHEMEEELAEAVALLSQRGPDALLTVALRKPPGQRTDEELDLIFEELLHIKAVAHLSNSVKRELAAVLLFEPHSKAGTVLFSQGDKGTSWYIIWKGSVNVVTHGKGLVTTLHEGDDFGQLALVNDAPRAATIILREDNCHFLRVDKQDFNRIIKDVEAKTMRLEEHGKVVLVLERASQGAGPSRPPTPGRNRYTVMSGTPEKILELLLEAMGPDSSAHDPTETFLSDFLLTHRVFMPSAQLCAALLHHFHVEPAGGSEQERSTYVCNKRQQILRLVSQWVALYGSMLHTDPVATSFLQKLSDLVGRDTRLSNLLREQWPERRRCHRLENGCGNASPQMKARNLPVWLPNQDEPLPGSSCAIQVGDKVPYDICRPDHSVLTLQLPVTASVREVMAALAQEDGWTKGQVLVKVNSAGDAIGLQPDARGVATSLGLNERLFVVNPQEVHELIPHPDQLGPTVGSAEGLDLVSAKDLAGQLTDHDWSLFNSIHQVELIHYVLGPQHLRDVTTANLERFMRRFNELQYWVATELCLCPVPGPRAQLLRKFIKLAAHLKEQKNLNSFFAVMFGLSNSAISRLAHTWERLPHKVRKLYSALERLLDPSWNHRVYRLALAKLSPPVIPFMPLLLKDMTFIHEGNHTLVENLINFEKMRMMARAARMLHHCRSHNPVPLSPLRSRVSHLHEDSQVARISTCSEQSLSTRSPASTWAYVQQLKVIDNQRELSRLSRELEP
Method in brief: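 Released BODIPY-GDP fluoresces less than Rap1-bound BODIPY-GDP; the signal is followed at 480/540 nm at 5-min intervals over 30 min, after 5 min at room temperature. Reactions contain 100 nM EPAC1, 250 nM RAP1B-BODIPY-GDP and 50 uM GDP; results are normalized to ATA and DMSO.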

[6] = target: Rap guanine nucleotide exchange factor 3 (Homo sapiens) (UniProt O95398); test: Confirmatory qHTS for agonist of cAMP-regulated guanine nucleotide exchange factor 3 (EPAC1) (AID 1645881); note: nearly all actives have a fitted effect of over 75% in size; note: potency is the fitted concentration of half-maximal effect
[7] = target: Rap guanine nucleotide exchange factor 4 (Homo sapiens) (UniProt Q8WZA2); test: Confirmatory qHTS for agonist of cAMP-regulated guanine nucleotide exchange factor 4 (EPAC2) (AID 1645884);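 note: nucleotide exchange releases bodipy-GDP from Rap1 and this lowers its fluorescence; nearly all actives have a fitted effect of over 65% in size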; note: potency is the fitted concentration of half-maximal effect
Sequence of Rap guanine nucleotide exchange factor 4 (Homo sapiens) (Q8WZA2 whole entry, looked up): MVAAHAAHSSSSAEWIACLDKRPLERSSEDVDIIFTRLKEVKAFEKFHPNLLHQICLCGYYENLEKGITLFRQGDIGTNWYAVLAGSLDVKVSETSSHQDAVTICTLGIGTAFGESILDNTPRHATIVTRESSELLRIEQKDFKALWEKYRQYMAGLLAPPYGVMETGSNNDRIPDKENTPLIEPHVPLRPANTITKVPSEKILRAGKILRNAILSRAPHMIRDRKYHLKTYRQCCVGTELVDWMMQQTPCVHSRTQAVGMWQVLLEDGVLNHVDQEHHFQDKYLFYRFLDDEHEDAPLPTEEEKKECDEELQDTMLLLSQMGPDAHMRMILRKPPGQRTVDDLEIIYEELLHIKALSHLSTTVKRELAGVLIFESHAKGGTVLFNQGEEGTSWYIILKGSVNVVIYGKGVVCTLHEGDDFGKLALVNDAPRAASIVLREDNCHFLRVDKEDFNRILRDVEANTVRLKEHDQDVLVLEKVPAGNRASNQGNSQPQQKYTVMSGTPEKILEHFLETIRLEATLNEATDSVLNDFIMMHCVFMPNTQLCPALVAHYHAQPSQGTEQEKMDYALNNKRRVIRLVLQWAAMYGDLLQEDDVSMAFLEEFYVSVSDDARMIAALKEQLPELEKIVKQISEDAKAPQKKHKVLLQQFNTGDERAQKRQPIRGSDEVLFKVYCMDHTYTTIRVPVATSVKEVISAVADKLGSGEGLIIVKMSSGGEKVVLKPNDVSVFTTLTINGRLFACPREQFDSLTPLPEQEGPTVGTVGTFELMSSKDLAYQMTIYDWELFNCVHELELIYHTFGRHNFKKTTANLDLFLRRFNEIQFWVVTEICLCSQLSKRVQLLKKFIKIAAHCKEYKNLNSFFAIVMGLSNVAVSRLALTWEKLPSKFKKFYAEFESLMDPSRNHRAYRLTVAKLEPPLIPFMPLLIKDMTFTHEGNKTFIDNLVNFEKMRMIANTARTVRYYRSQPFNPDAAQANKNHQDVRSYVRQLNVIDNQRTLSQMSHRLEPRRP

[8] = target: Rap guanine nucleotide exchange factor 4 (Homo sapiens) (UniProt Q8WZA2); test: Confirmatory qHTS for antagonist of cAMP-regulated guanine nucleotide exchange factor 4 (EPAC2) (AID 1645885); note: nearly all actives have a fitted effect of over 25% in size; note: potency is the fitted concentration of half-maximal effect
[9] = target: Rap guanine nucleotide exchange factor 3 (Homo sapiens) (UniProt O95398); test: Counterscreen qHTS for antagonist of cAMP-regulated guanine nucleotide exchange factor 3 (EPAC1) (AID 1645888)
Method in brief: (§1)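 Measured: fluorescence of BODIPY-GDP bound to Rap1B, which falls as exchange proceeds. Conditions include 50 uM competing GDP, 5 and 30 min reads, and a later cAMP challenge for antagonist detection.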

[10] = target: Rap guanine nucleotide exchange factor 3 (Homo sapiens) (UniProt O95398); test: Counterscreen qHTS for agonist of cAMP-regulated guanine nucleotide exchange factor 3 (EPAC1) (AID 1645889); note: nearly all actives have a fitted effect of over 40% in size; note: potency is the fitted concentration of half-maximal effect
Method in brief: as §1

C[C@](N)(Cc1ccc(O)c(O)c1)C(=O)O
Potency [1]: inactive
Potency [2]: inactive

CS(=O)(=O)Nc1ccc([N+](=O)[O-])cc1Oc1ccccc1
Potency [1]: inactive
Potency [2]: inactive

NC(=O)OCC(COC(N)=O)c1ccccc1
Potency [1]: inactive
Potency [2]: inactive

CC1(C)O[C@H]2CC(=O)OC[C@]23[C@H]2CC[C@@]4(C)[C@H](c5ccoc5)OC(=O)[C@H]5O[C@]54[C@]2(C)C(=O)C[C@@H]13
Potency [1]: inactive
Potency [2]: inactive

O=C1Cc2cc(CCN3CCN(c4nsc5ccccc45)CC3)c(Cl)cc2N1
Potency [1]: 15 µM (active)
Potency [2]: 20.5 µM (active)

CC(C)(Oc1ccc(C2CC2(Cl)Cl)cc1)C(=O)O (stereo not drawn)
Potency [1]: inactive
Potency [2]: inactive

Cn1c(=O)c2[nH]cnc2n(C)c1=O
Potency [1]: inactive
Potency [2]: inactive

Cc1cc(C(C)(C)C)c(O)c(C)c1CC1=NCCN1
Potency [1]: inactive
Potency [2]: inactive

C[C@@H]1CC(=O)NN=C1c1ccc(NN=C(C#N)C#N)cc1
Potency [1]: 9.44 µM (active) and 18.6 µM (active)
Potency [2]: 11.9 µM (active) and 23.7 µM (active)

CNCCCC12CCC(c3ccccc31)c1ccccc12
Potency [1]: 21.1 µM (active) and 20.9 µM (active)
Potency [2]: 18.8 µM (active) and 20.9 µM (active)

Nc1nnc(-c2cccc(Cl)c2Cl)c(N)n1
Potency [1]: inactive
Potency [2]: inactive

Cc1ccccc1N1C(=O)c2cc(S(N)(=O)=O)c(Cl)cc2NC1C (stereo not drawn)
Potency [1]: inactive
Potency [2]: inactive

CN(C)C(=O)C(CCN1CCC(O)(c2ccc(Cl)cc2)CC1)(c1ccccc1)c1ccccc1
activity [3]: -5.52%
activity change, negative = inhibition [4]: 6.23%

CCc1cccc2c3c([nH]c12)C(CC)(CC(=O)O)OCC3 (stereo not drawn)
Potency [1]: inactive
Potency [2]: inactive

COC(=O)Nc1nc2ccc(C(=O)c3cccs3)cc2[nH]1
Potency [1]: 13.3 nM (active) and 93.4 nM (active)
Potency [2]: 9.4 nM (active) and 66.1 nM (active)
outcome [5]: inactive
Potency [6]: inactive
Potency [7]: inactive
Potency [8]: inactive

CC(C)(C)C(=O)Oc1ccc(S(=O)(=O)Nc2ccccc2C(=O)NCC(=O)O)cc1
Potency [1]: inactive
Potency [2]: inactive

Cc1ccc(C(=O)Nc2ccc(S(=O)(=O)O)c3cc(S(=O)(=O)O)cc(S(=O)(=O)O)c23)cc1NC(=O)c1cccc(NC(=O)Nc2cccc(C(=O)Nc3cc(C(=O)Nc4ccc(S(=O)(=O)O)c5cc(S(=O)(=O)O)cc(S(=O)(=O)O)c45)ccc3C)c2)c1
Potency [1]: inactive
Potency [2]: inactive
activity [3]: 5.77%
activity change, negative = inhibition [4]: 2.65%

CN1CCN(CCCN2c3ccccc3Sc3ccc(Cl)cc32)CC1
Potency [6]: inactive
Potency [8]: 35 µM (active)

O=C(c1ccc(F)cc1)C1CCN(CCn2c(=O)[nH]c3ccccc3c2=O)CC1
Potency [1]: inactive
Potency [2]: inactive

CCOC(=O)Nc1ccc(NCc2ccc(F)cc2)nc1N
Potency [1]: inactive
Potency [2]: inactive
outcome [5]: inactive
Potency [6]: inactive
Potency [7]: inactive
Potency [8]: inactive
outcome [9]: inactive
Potency [10]: 4.47 µM (active)

CN(C)CCCN1c2ccccc2CCc2ccc(Cl)cc21
Potency [2]: 16.8 µM (active) and 18.6 µM (active)

CS(=O)(=O)CCNCc1ccc(-c2ccc3ncnc(Nc4ccc(OCc5cccc(F)c5)c(Cl)c4)c3c2)o1
Potency [1]: 18.8 µM (active) and 9.16 µM (active) and 16.6 µM (active)
Potency [2]: 11.9 µM (active) and 7.28 µM (active) and 16.6 µM (active)

Cn1ccc2cc3c(cc21)CCN3C(=O)Nc1cccnc1
Potency [1]: inactive
Potency [2]: inactive
activity [3]: -1.14%
activity change, negative = inhibition [4]: -1.78%

COc1ccc2c(c1)c(CC(=O)O)c(C)n2C(=O)c1ccc(Cl)cc1
Potency [1]: inactive
Potency [2]: inactive

NC12CC3CC(CC(C3)C1)C2
Potency [1]: inactive
Potency [2]: inactive

OCCN(CCO)c1nc(N2CCCCC2)c2nc(N(CCO)CCO)nc(N3CCCCC3)c2n1
Potency [1]: 6.68 µM (active) and inactive
Potency [2]: 6.68 µM (active) and inactive
outcome [5]: inactive
Potency [6]: 79.3 µM (active) and 70.6 µM (active) and 63 µM (active)
Potency [7]: 79.3 µM (active) and 70.6 µM (active) and 112 µM (active)
Potency [8]: inactive
outcome [9]: inactive

O=c1c(O)c(-c2ccc(O)c(O)c2)oc2cc(O)cc(O)c12
Potency [1]: 11.9 µM (active) and inactive and 9.2 µM (active)
Potency [2]: inactive and 14.6 µM (active)
Potency [6]: inactive
Potency [7]: inactive
Potency [8]: 75.7 µM (active)
outcome [9]: inactive
Potency [10]: inactive

NCCS(=O)(=O)O
Potency [1]: inactive
Potency [2]: inactive
outcome [5]: inactive
Potency [6]: inactive
Potency [7]: inactive
Potency [8]: inactive

CC[C@@]1(O)C(=O)OCc2c1cc1n(c2=O)Cc2cc3c(CN(C)C)c(O)ccc3nc2-1
Potency [1]: 16.8 nM (active) and 57.8 nM (active)
Potency [2]: 10.6 nM (active) and 23 nM (active)
outcome [5]: inactive
Potency [7]: inactive
Potency [8]: inactive
